Screening results: PubChem BioAssay, National Center for Advancing Translational Sciences (NCATS)
TSHR antagonist: antagonists of human thyroid stimulating hormone receptor; P16473; TSHR-expressing cells, TSH-stimulated cAMP HTRF, 2 h; active compounds read low; activity change, negative = inhibition, % at 11.5 µM; 0.2% of 330,000 active; AID 504810;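 active means activity change below a set negative limit, meaning inhibition stronger than a set level, cut at about -70% in these data; inconclusive means activity change between two set negative limits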; further: on the % scale 0 is the no-effect control and ±100 the full control effect
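TSHR-expressing cells, 200/well, pre-treated with compound, then stimulated with EC80 TSH (4nM final) for 2 hours at 37 deg C. cAMP measured by competitive HTRF: anti-cAMP cryptate antibody in lysis buffer plus cAMP-d2, read after 30 minutes at room temperature.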
TSG101-PTAP inh: blocks PTAP/TSG101 interaction to inhibit HIV-1 budding | 340,000 tested, under 10 active | Q99816 | Fluorescence polarization, FITC-PTAP peptide / Tsg101 binding | Potency, µM (top dose mostly 115 µM), for inactives: at the highest dose activity change, negative = inhibition, hits mostly inhibitors; active means well fitted inhibition curve with a large enough effect in the main read-out, with a control signal flat, not every such curve was filed as active; inconclusive means small, poorly fitted or top-dose-only effect, or effect the other way, or a change in a side signal; inactive means no such curve, though single readings can be large or run the other way; further: potency means the concentration at half of the fitted maximal effect; % of control where 0% means no effect
Target sequence (Q99816 whole entry, looked up): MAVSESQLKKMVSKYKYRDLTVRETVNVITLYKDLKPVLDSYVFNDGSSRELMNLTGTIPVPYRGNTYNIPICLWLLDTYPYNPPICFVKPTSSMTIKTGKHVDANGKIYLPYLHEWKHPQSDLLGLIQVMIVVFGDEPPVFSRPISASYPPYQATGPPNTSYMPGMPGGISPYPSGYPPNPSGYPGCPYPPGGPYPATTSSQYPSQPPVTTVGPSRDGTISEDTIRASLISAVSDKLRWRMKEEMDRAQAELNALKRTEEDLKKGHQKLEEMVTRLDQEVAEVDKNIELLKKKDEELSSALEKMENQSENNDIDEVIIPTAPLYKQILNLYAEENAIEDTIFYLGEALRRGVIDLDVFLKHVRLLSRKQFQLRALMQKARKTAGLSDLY
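Compounds were pin-transferred onto Tsg101 binding domain (10 uM final) in HEPES pH 7.5 buffer, then FITC-PTAP peptide was added at 50 nM final. After 20 min at RT, polarization reported peptide displacement across a qHTS concentration series.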
Anesthetic bind: candidate novel general anesthetic via apoferritin binding. 0.074% of 350,000 active. apoferritin/1-aminoanthracene competitive binding, fluorescence. P02791. Potency, µM (titrated, usually from 77.5 µM), inactives show top-dose activity change, negative = displacement, usual class: inhibitors; further: potency means the concentration at half of the fitted maximal effect; on the % scale 0 is the no-effect control and ±100 the full control effect; nearly all actives have a fitted effect of over 20% in size
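Horse-spleen apoferritin (10 uM) was mixed with 50% saturated 1-aminoanthracene in PBS, exposed to compounds for 10 min at room temperature, and read for fluorescence (ex 380 nm, em 535 nm). Competitive displacement was fitted with a four-parameter Hill equation.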
ASM inhibitor: inhibitors of human secretory acid sphingomyelinase; placental ASM, HMU-PC fluorogenic substrate, 60 min; Potency, µM (top dose mostly 57.5 µM), for inactives: top-dose activity change, negative = inhibition, actives largely listed as inhibitors; 0.006% of 340,000 active; AID 504937; further: potency means the concentration at half of the fitted maximal effect
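Human placenta-derived ASM enzyme was preincubated with compound for 10 minutes at room temperature, then given fluorogenic substrate HMU-PC0 (9 uM final) for 60 minutes at 37 °C; a pH 10 stop preceded fluorescence reading at Ex 386/Em 447 nm.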
BRCA1 expr up: activators of BRCA1 expression; 1.1% of 380,000 active; Potency, µM (highest dose often 46.1 µM), inactives show at the top dose activation, most hits filed as activators; MCF7-BRCA1-FFLuc reporter, luminescence, 48 h; response scale: scaled: vehicle 0%, 10 µM genistein 100%; further: potency means the concentration at half of the fitted maximal effect; nearly all actives have a fitted effect of over 80% in size
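Luminescence from a BRCA1-driven firefly luciferase in MCF7 cells was read after 48 h compound exposure at 37 C. Data normalized against DMSO and a 10microM genistein activation control, then curve-fitted across the titration.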
The depositor's hits bear a star; ? = inconclusive; . = no result shown. Only some compounds are listed: those with a hit (about 1.2% of all), similar ones and a draw of the others. Unless noted, the call rests on the fitted dose curve; in most records, active means well fitted curve in the direction sought with a large enough effect; inconclusive means small, poorly fitted or top-dose-only effect, or another doubt; inactive means no such curve, though single readings can be large; an effect the other way counts as inactive or inconclusive.

SMILES	TSHR antagonist	TSG101-PTAP inh	Anesthetic bind	ASM inhibitor	BRCA1 expr up
CC1CCCCN1C(=O)CSc1nnc(-c2ccccc2F)o1 (stereo not given)	-5	-2%	-3%	2%	3.2µM*
Cc1ccc(-c2nnc(Cc3ccc(Cl)cc3)o2)cc1	-11	-1%	-18%	-2%	13µM*
O=C(O)/C=C/c1ccc(S(=O)(=O)Nc2ccccc2C(=O)Nc2ccc(F)cc2)cc1	-100*	-2%	0%	4%	-77%
Nc1nc(NCc2ccc(Cl)cc2Cl)c2[nH]cnc2n1	.	.	.	.	-9%
Clc1ccc(-c2noc(CN3CCCC3)n2)cc1	-5	-8%	-4%	-1%	13µM*
CC(C)(C)OC(=O)CC[C@@H](C(=O)NCCCCCCCCCCC(=O)N1CCN(C(=O)OC(C)(C)C)CC1)n1cc(CCCCCNC(=O)OC(C)(C)C)nn1	23	.	.	-1%	9%
NC(=O)C1CCN(c2nc(-c3ccc(N4CCCCC4)nc3)cs2)CC1	-4	.	.	.	.
OC(c1ccc(F)cc1)c1ncc(-c2ccccc2Cl)[nH]1 (stereo not given)	.	.	.	.	11µM*
N=C1SCC(=O)N1c1nc(-c2ccccc2)cs1	-29	-7%	-9%	-1%	7.9µM*
CC1CC(C)CN(C(=O)CSc2nnc(-c3ccc(F)cc3)o2)C1 (stereo not given)	-5	-1%	-9%	3%	0%
COc1cc(N=Nc2ccccc2C(=O)O)ccc1O	-9	4%	-5%	-1%	-41%
COc1ccccc1Nc1nc2ccccc2n1C	7	-1%	2%	-2%	4.5µM*
c1cc(CN2CCCNCCNCCCNCC2)ccc1CN1CCCNCCNCCCNCC1	.	.	5%	.	.
CC(=O)Oc1ccc2c(=O)c(-c3ccccc3)coc2c1	6	-3%	-6%	36%	7.9µM*
COc1ccc(/C=C/C(=O)Nc2cccc(C(C)=O)c2)cc1	-11	0%	-3%	0%	4.5µM*
CCCCNc1ccc(/C=C2\C=Cc3ccccc32)cc1	.	.	.	.	6.3µM*
O=C1c2ccccc2C(=O)N1c1ccccn1	.	.	.	.	17%
CCc1ccc(NC(=O)C(=O)NCc2ccccn2)cc1	-2	-3%	-8%	4%	3.5µM*
COc1ccccc1/C=N\NC(=O)c1ccc(COc2ccc(C)c(C)c2)o1	.	-13%	.	-1%	5.6µM*
O=C(Nc1cccnc1)c1cc2c(ccc3ccccc32)o1	.	-1%	-13%	0%	13µM*
O=C(Nc1ccccc1)N1CCOCC1	3	0%	-7%	-1%	4%
O=C(N[C@@H](Cc1ccccc1)C(=O)NC1CCCCCC1)c1ccco1	-4	-7%	-9%	3%	11µM*
Cc1cccc(NC(=O)c2cc(-c3cc(C)c(C)cc3O)n[nH]2)c1	-9	0%	15%	-1%	?
S=C(NCCCc1cnc[nH]1)NCCCN(Cc1ccc(Cl)cc1)c1ccc(Br)cc1	.	.	.	.	-67%
O=C(Nc1cccc(NC(=O)c2ccco2)c1)c1ccccc1	-12	-1%	-14%	-3%	-4%
SMILES	TSHR antagonist	TSG101-PTAP inh	Anesthetic bind	ASM inhibitor	BRCA1 expr up
O=C(Nc1ccc2c(c1)OCO2)c1ccc2c(c1)OCO2	8	3%	3%	6%	-5%
O=C(c1ccc(COc2ccc(Cl)cc2)cc1)N1CCCCC1	-24	-1%	?	-1%	3.2µM*
Cc1cc2[nH]c(=O)c(=O)[nH]c2cc1S(=O)(=O)N1CCN(c2cccc(C(F)(F)F)c2)CC1	-14	-13%	?	20µM*	8%
COC(=O)c1sc(NC(=O)COc2ccccc2)nc1C	2	-4%	-19%	-1%	7.9µM*
CCSc1nnc(NC(=O)COc2ccccc2[N+](=O)[O-])s1	7	-3%	-14%	2%	85%
COc1cc(/C=N/OCC(=O)Nc2ccc(OC(F)F)cc2)ccc1OCc1ccccc1	-32	?	4%	-5%	-20%
Fc1ccccc1CSCc1nc2ccccc2[nH]1	-11	-2%	-14%	-2%	5.6µM*
CCc1cccc(C)c1Nc1nn2c(=O)c3ccccc3nc2s1	.	.	2%	.	.
Cc1c(C(=O)c2ccccc2)oc2ccc3ccccc3c12	-7	-1%	-12%	-1%	10µM*
CCOc1ccc2oc(C(=O)OCC(=O)N3C(C)CCCC3C)c(C)c2c1 (stereo not given)	-79*	-9%	.	0%	-8%
O=C(O)C1CCCC1	.	.	.	.	17%
